Results reported in PubChem BioAssay (NCATS).
Results filed as inconclusive are left out. Calls of active or inactive are those of the source. The call rests on the fitted dose curve; in most records, active means well fitted curve in the direction sought with a large enough effect; inconclusive means small, poorly fitted or top-dose-only effect, or another doubt; inactive means no such curve, though single readings can be large; an effect the other way counts as inactive or inconclusive.

Assays:
[1] = target: Rap guanine nucleotide exchange factor 3 (Homo sapiens) (UniProt O95398); assay: Confirmatory qHTS for antagonist of cAMP-regulated guanine nucleotide exchange factor 3 (EPAC1) (AID 1645880); details: EPAC1 Rap1B-BODIPY-GDP exchange, fluorescence; series mostly up to 115 µM; further: nearly all actives have a fitted effect of over 55% in size; further: potency means the concentration at half of the fitted maximal effect
Sequence of Rap guanine nucleotide exchange factor 3 (Homo sapiens) (O95398 whole entry, looked up): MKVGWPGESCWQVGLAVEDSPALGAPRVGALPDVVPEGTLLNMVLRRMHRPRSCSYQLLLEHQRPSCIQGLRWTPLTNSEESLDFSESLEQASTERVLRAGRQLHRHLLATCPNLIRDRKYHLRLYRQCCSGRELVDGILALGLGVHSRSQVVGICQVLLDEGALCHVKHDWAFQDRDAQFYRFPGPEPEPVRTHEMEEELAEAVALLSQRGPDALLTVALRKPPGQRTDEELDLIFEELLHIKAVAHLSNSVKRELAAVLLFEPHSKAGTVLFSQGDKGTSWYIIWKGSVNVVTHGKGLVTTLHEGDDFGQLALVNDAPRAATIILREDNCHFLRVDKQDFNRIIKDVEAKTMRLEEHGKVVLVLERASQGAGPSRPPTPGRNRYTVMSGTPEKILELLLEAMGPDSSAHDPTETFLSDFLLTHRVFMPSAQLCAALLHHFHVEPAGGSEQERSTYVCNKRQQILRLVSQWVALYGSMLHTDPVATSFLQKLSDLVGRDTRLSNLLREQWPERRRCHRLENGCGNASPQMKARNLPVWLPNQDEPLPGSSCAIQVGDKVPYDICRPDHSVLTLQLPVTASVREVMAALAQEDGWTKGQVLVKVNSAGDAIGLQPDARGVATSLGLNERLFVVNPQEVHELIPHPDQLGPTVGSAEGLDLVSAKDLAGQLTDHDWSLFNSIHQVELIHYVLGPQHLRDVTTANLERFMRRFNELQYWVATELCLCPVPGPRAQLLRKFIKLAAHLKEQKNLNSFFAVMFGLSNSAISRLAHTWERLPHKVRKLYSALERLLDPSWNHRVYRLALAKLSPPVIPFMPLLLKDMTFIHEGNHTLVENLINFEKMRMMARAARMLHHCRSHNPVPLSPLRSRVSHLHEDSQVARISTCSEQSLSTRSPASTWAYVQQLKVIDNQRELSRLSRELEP
Method in brief: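 Released BODIPY-GDP fluoresces less than Rap1-bound BODIPY-GDP; the signal is followed at 480/540 nm at 5-min intervals over 30 min, after 5 min at room temperature. Reactions contain 100 nM EPAC1, 250 nM RAP1B-BODIPY-GDP and 50 uM GDP; results are normalized to ATA and DMSO.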

[2] = target: Rap guanine nucleotide exchange factor 3 (Homo sapiens) (UniProt O95398); assay: Confirmatory qHTS for agonist of cAMP-regulated guanine nucleotide exchange factor 3 (EPAC1) (AID 1645881); details: EPAC1 Rap1B BODIPY-GDP exchange fluorescence; series mostly up to 154 µM; further: nearly all actives have a fitted effect of over 75% in size; further: potency means the concentration at half of the fitted maximal effect;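 on activation: EPAC1 catalysed release of BODIPY-GDP from Rap1B seen as fluorescence loss; 100% = effect of cAMP agonist control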
[3] = target: Rap guanine nucleotide exchange factor 4 (Homo sapiens) (UniProt Q8WZA2); assay: Confirmatory qHTS for agonist of cAMP-regulated guanine nucleotide exchange factor 4 (EPAC2) (AID 1645884); details: EPAC2 GEF activity, Rap1B-BODIPY-GDP fluorescence; series mostly up to 154 µM;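 further: nucleotide exchange releases bodipy-GDP from Rap1 and this lowers its fluorescence; nearly all actives have a fitted effect of over 65% in size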; further: potency means the concentration at half of the fitted maximal effect; on activation: on the % scale 0 is the no-effect control and ±100 the full control effect
Sequence of Rap guanine nucleotide exchange factor 4 (Homo sapiens) (Q8WZA2 whole entry, looked up): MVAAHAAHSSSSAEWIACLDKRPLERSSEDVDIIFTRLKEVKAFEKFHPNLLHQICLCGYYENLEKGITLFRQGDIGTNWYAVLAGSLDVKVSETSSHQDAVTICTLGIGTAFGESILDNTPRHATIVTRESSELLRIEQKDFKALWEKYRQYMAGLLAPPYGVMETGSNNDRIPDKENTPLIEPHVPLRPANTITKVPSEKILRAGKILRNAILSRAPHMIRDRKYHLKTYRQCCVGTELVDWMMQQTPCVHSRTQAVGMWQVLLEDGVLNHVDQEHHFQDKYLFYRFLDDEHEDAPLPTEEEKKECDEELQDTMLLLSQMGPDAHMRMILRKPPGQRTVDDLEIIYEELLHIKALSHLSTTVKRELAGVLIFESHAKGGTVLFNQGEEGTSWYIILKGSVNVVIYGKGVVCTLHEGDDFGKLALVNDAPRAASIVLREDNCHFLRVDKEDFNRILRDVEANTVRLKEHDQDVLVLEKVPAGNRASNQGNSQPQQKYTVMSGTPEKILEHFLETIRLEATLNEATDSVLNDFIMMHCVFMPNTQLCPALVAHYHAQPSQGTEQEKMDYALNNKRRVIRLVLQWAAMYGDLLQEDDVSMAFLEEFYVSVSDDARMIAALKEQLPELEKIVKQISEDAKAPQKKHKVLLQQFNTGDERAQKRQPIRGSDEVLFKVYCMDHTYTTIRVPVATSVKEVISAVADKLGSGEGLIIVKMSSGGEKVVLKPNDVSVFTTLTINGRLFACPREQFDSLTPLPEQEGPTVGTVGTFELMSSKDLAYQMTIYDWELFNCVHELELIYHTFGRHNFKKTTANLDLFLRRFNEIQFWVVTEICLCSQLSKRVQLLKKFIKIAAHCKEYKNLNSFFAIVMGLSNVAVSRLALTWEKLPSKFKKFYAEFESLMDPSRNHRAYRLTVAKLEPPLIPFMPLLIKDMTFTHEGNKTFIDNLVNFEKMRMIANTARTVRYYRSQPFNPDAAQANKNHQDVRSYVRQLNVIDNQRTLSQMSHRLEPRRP

[4] = target: Rap guanine nucleotide exchange factor 4 (Homo sapiens) (UniProt Q8WZA2); assay: Confirmatory qHTS for antagonist of cAMP-regulated guanine nucleotide exchange factor 4 (EPAC2) (AID 1645885); details: EPAC2 Rap1B-BODIPY-GDP exchange fluorescence, biochemical; series mostly up to 12.7 µM; further: nearly all actives have a fitted effect of over 25% in size; further: potency means the concentration at half of the fitted maximal effect; on activity change, negative = inhibition: on the % scale 0 is the no-effect control and ±100 the full control effect
[5] = target: Rap guanine nucleotide exchange factor 3 (Homo sapiens) (UniProt O95398); assay: Counterscreen qHTS for antagonist of cAMP-regulated guanine nucleotide exchange factor 3 (EPAC1) (AID 1645888); details: Rap1B-BODIPY-GDP nucleotide exchange, fluorescence; series mostly up to 154 µM; further: % of control where 0% means no effect
Method in brief: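 Measured: fluorescence of BODIPY-GDP bound to Rap1B, which falls as exchange proceeds. Conditions include 50 uM competing GDP, 5 and 30 min reads, and a later cAMP challenge for antagonist detection.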

O=C(/C=C/c1ccco1)Nc1cccc(C(=O)Nc2ccccc2C(=O)O)c1
active: Potency [1] 3.98 µM
inactive: Potency [2] | activation [3] 3.49% [at 17.1 µM, percent relative to cAMP agonist control] | Potency [4] | activity change, negative = inhibition [5] 19% [at 30.8 µM]

CC1CN(C(=O)CCC(=O)NCc2cccc(Cl)c2)c2ccccc2S1 (stereo not given)
inactive: Potency [1] | Potency [2] | Potency [3] | Potency [4] | Potency [5]

CCC(C(=O)OCC(=O)Nc1cc(C)ccc1OC)c1ccccc1 (stereo not given)
inactive: Potency [1] | Potency [2] | activation [3] 3.82% [at 17.1 µM, percent relative to cAMP agonist control] | Potency [4] | activity change, negative = inhibition [5] -13% [at 30.8 µM]

Cc1[nH][nH]c(=O)c1C(c1c(C)[nH][nH]c1=O)c1cn(Cc2ccccc2Cl)c2ccccc12
active: Potency [1] 75.7 µM
inactive: Potency [2] | Potency [3] | Potency [4] | Potency [5]

O=C(CCN1C(=O)/C(=C/c2cccs2)SC1=S)Nc1ccc(C(=O)O)c(O)c1
active: Potency [1] 79.4 µM
inactive: Potency [2] | activation [3] 0.91% [at 17.1 µM, percent relative to cAMP agonist control] | Potency [4] | activity change, negative = inhibition [5] 19.6% [at 30.8 µM]

CCc1cc(C(=O)c2ccc(OC)cc2)c(NC(=O)CC(C)(C)CC(=O)O)s1
inactive: Potency [1] | Potency [2] | Potency [3] | Potency [4] | Potency [5]

Cc1sc(NC(=O)C2=COCCO2)nc1-c1ccc(Cl)cc1
inactive: Potency [1] | Potency [2] | Potency [3] | Potency [4] | Potency [5]

Cc1cccnc1NC(=O)c1ccc(S(=O)(=O)N2CC(C)OC(C)C2)cc1 (stereo not given)
inactive: Potency [1] | Potency [2] | Potency [3] | Potency [4] | Potency [5]

Cc1ccc(-c2cn3c(n2)sc2cc(C(=O)NCCC4=CCCCC4)ccc23)c(C)c1
inactive: Potency [1] | Potency [2] | Potency [3] | Potency [4] | Potency [5]

Cc1cc(=O)n(C2CCS(=O)(=O)C2)[nH]1 (stereo not given)
inactive: Potency [1] | Potency [2] | Potency [3] | Potency [4] | Potency [5]

COc1cc(NS(=O)(=O)c2ccc(NC(=O)/C(=C/c3ccccc3Cl)NC(=O)c3ccccc3)cc2)nc(OC)n1
inactive: Potency [2] | Potency [3] | Potency [4] | Potency [5]
active: Potency [1] 84.9 µM

Cc1ccc(S(=O)(=O)N2CCCCC2c2cccnc2)c(C)c1C (stereo not given)
inactive: Potency [1] | Potency [2] | activation [3] 14.9% [at 17.1 µM, percent relative to cAMP agonist control] | Potency [4] | activity change, negative = inhibition [5] 2.73% [at 30.8 µM]

CCc1cccc(C)c1Nc1c(-c2cccs2)nc2ncccn12
inactive: Potency [1] | Potency [2] | Potency [3] | Potency [4] | Potency [5]

COc1ccc2oc(C(=O)CCC(=O)O)c(N)c2c1
inactive: Potency [1] | Potency [2] | activation [3] 0% [at 17.1 µM, percent relative to cAMP agonist control] | Potency [4] | activity change, negative = inhibition [5] 3.66% [at 30.8 µM]

C=CCOc1ccc(C=NNc2ccc(S(=O)(=O)Nc3ccccc3C(=O)O)cc2[N+](=O)[O-])cc1OC
active: Potency [1] 7.57 µM
inactive: Potency [2] | Potency [3] | Potency [4] | Potency [5]

O=C(O)c1[nH]c2ccccc2c1C(c1cc(Br)ccc1O)c1c(C(=O)O)[nH]c2ccccc12
inactive: Potency [2] | activation [3] 11.5% [at 17.1 µM, percent relative to cAMP agonist control] | Potency [4] | activity change, negative = inhibition [5] -16.3% [at 30.8 µM]
active: Potency [1] 39.8 µM

CN(C)C(=O)CCc1ccc2c3c([nH]c2c1)[C@]1(C)[C@@H](C(=O)N2CCCCC2)C[C@H](CC(=O)NCCc2ccccn2)C(=O)N1CC3
inactive: Potency [1] | Potency [2] | activation [3] -3.15% [at 17.1 µM, percent relative to cAMP agonist control] | Potency [4] | activity change, negative = inhibition [5] -16% [at 30.8 µM]

O=C(/C=C/c1ccco1)c1cccc([N+](=O)[O-])c1
inactive: Potency [2] | Potency [3] | Potency [4] | Potency [5]
active: Potency [1] 42.6 µM

N#CC1(NC(=O)COC(=O)c2nc(Cl)c(Cl)c(N)c2Cl)CCCCC1
inactive: Potency [1] | Potency [2] | Potency [3] | Potency [4] | Potency [5]

CCCC(=O)N1c2nc(C(C)C)nn2C2(CCCCC2)[C@@H]2CCCC[C@@H]21
inactive: Potency [1] | Potency [2] | Potency [3] | Potency [4] | Potency [5]

CCn1c2ccccc2c2cc(NC(=O)CSc3nnc(-c4cccc(C)c4)o3)ccc21
inactive: Potency [1] | Potency [2] | activation [3] 3.98% [at 17.1 µM, percent relative to cAMP agonist control] | Potency [4] | activity change, negative = inhibition [5] 9.03% [at 30.8 µM]

COc1ccccc1C(=O)Nc1ccccc1C(=O)OCc1cc(=O)n2c(C)csc2n1
inactive: Potency [1] | Potency [2] | Potency [3] | Potency [4] | Potency [5]

O=C(O)c1[nH]c2ccccc2c1C(c1cc(Cl)cc([N+](=O)[O-])c1O)c1c(C(=O)O)[nH]c2ccccc12
active: Potency [1] 37.9 µM
inactive: Potency [2] | Potency [3] | Potency [4] | Potency [5]

CCCNC(=O)c1ccc2c(=O)c(O)c(-c3ccsc3)[nH]c2c1
inactive: Potency [1] | Potency [2] | activation [3] -5.87% [at 17.1 µM, percent relative to cAMP agonist control] | Potency [4] | activity change, negative = inhibition [5] -0.0367% [at 30.8 µM]

Cc1ccc2c(c1)CCCN2C(=O)c1cc(C)c(C)s1
inactive: Potency [1] | Potency [2] | Potency [3] | outcome [4] inactive [at 12.7 µM] | Potency [5]

COC(=O)C1=CN(Cc2ccc(OC)c(OC)c2)C=C(C(=O)OC)C1c1cccc(F)c1
inactive: Potency [1] | Potency [2] | Potency [3] | Potency [4] | Potency [5]

COc1ccc(OCC(=O)NCCC2=CCCCC2)c([N+](=O)[O-])c1
inactive: Potency [1] | Potency [2] | activation [3] 7.73% [at 17.1 µM, percent relative to cAMP agonist control] | Potency [4] | activity change, negative = inhibition [5] -6.06% [at 30.8 µM]

COc1cnc(-c2ccccn2)nc1Oc1cccc(Cl)c1
active: Potency [4] 10.7 µM
inactive: Potency [1] | Potency [2] | Potency [3] | Potency [5]

Cc1c(C(=O)OCC(=O)N2CCCC2=O)oc2ccccc12
inactive: Potency [1] | Potency [2] | Potency [3] | Potency [4] | Potency [5]

Cc1ccc(Cl)c2sc(N3CCN(C(=O)c4ccco4)CC3)nc12
inactive: Potency [1] | Potency [2] | activation [3] 3.67% [at 17.1 µM, percent relative to cAMP agonist control] | Potency [4] | activity change, negative = inhibition [5] -12.9% [at 30.8 µM]

O=C(OCc1ccc([N+](=O)[O-])cc1)c1cc(=O)c2ccccc2o1
inactive: Potency [1] | Potency [2] | Potency [3] | Potency [4] | Potency [5]

CCOCCCn1c(SCC(=O)Nc2cccc(OC)c2)nc2ccccc2c1=O
inactive: Potency [1] | Potency [2] | Potency [3] | Potency [4] | Potency [5]

COc1ccc(C2=NN(c3nc4ccccc4s3)C(=O)C2)cc1
inactive: Potency [2] | Potency [3] | Potency [4] | Potency [5]
active: Potency [1] 75.7 µM

N#C/C(=C/c1ccc(N2CCOCC2)o1)C(=O)Nc1ccccc1
inactive: Potency [1] | Potency [5]
active: Potency [2] 112 µM | Potency [3] 100 µM | Potency [4] 75.7 µM

COc1ccc(N/C=C2\CCc3ccccc3C2=O)cc1
active: Potency [2] 89.1 µM | Potency [3] 100 µM
inactive: Potency [1] | Potency [4] | Potency [5]

Cc1ccccc1-c1nc(CS(=O)(=O)CC(=O)N(C)C2CCCCC2)c(C)o1
inactive: Potency [1] | Potency [2] | Potency [3] | Potency [4] | Potency [5]

CC(=O)/C(=C/N(C)C)Sc1ccc(C)cc1
inactive: Potency [1] | Potency [2] | Potency [3] | Potency [4] | Potency [5]

CN(Cc1ccccc1)c1ncnc2onc(-c3ccc(F)cc3)c12
inactive: Potency [1] | Potency [2] | Potency [3] | Potency [4] | Potency [5]

COc1ccc(OC)c(NC(=O)Cc2c(C(=O)O)n(C)c3ccc(C)cc23)c1
inactive: Potency [1] | Potency [2] | Potency [3] | Potency [4] | Potency [5]

CCOc1ccc(S(=O)(=O)N2CCCCC2)c2ccccc12
inactive: Potency [1] | Potency [2] | Potency [3] | Potency [4] | Potency [5]

Cc1cc(C)c(NC(=O)Cn2c(=O)n(Cc3ccc(C(=O)NCc4ccco4)cc3)c(=O)c3sccc32)c(C)c1
active: Potency [1] 75.7 µM
inactive: Potency [2] | Potency [3] | Potency [4] | Potency [5]

Cc1cccc(NC(=O)Cn2c(O)c(N=NC(=O)c3ccncc3)c3ccccc32)c1
inactive: Potency [1] | Potency [2] | Potency [3] | Potency [4] | Potency [5]

C=CCn1c(-c2ccc(S(=O)(=O)N3CCOCC3)cc2)csc1=Nc1ccccc1
inactive: Potency [1] | Potency [2] | Potency [3] | Potency [4] | Potency [5]

Cc1nc(Cl)sc1C(=O)NC(C)c1ccc(Cl)cc1 (stereo not given)
inactive: Potency [1] | Potency [2] | Potency [3] | Potency [4] | Potency [5]

Cc1nnc(SCc2cccc3ccccc23)s1
inactive: Potency [1] | Potency [2] | Potency [3] | Potency [4] | Potency [5]

COc1ccc(C)cc1NC(=O)CSc1nc(=O)n(Cc2ccco2)c2c1CCC2
active: Potency [1] 84.9 µM
inactive: Potency [2] | Potency [3] | Potency [4] | Potency [5]
